The target in assay [1] is human Janus Kinase 2 (Jak2), JAK2 (gene 3717) (UniProt O60674). The assay is described as follows: NVS_ENZ_hJak2: NovaScreen (NVS) Enzymatic Assay for human Janus Kinase 2 (Jak2) (AID 2283169). The method in brief: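 Cell-free recombinant human JAK2 enzyme activity assay, fluorescence/electrophoretic mobility shift read 1 h after dosing. Screened in duplicate at 25 uM, then concentration-response up to 50 uM; activity as signal loss relative to DMSO.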

The target of assay [2] is human c-Jun N-terminal Kinases (JNK2), MAPK9 (gene 5601) (UniProt P45984). The assay is described as follows: NVS_ENZ_hJNK2: NovaScreen (NVS) Enzymatic Assay for human c-Jun N-terminal Kinases (JNK2) (AID 2283171). In outline:
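Cell-free recombinant human JNK2 activity assay; fluorescent substrate and product separated by electrophoretic mobility shift, read 1 h after dosing. Primary duplicate screen at 25 uM; actives run in concentration-response up to 50 uM, relative to DMSO.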

For assay [3], the target named is human MAP Kinase-Activated Protein Kinase 2 (MAPKAPK2), MAPKAPK2 (gene 9261) (UniProt P49137). The experiment in a line: NVS_ENZ_hMAPKAPK2: NovaScreen (NVS) Enzymatic Assay for human MAP Kinase-Activated Protein Kinase 2 (MAPKAPK2) (AID 2283178). The method in brief: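 Cell-free recombinant human MAPKAPK2 activity measured by fluorescence with electrophoretic mobility shift separation of substrate and product, 1 hr after dosing. Loss of signal versus DMSO; primary screen at 25 uM, concentration-response up to 50 uM.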

The target in assay [4] is human Matrix Metalloproteinase-2 (MMP2), MMP2 (gene 4313) (UniProt P08253). The experiment in a line: NVS_ENZ_hMMP2: NovaScreen (NVS) Enzymatic Assay for human Matrix Metalloproteinase-2 (MMP2) (AID 2283184). In outline: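 Cell-free recombinant MMP2 activity with a fluorescent substrate, read 1 h after dosing. Primary screen in duplicate at 25 uM; actives then run in concentration series; loss of signal fitted versus DMSO.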

The target of assay [5] is human Matrix Metalloproteinase-9 (MMP9), MMP9 (gene 4318) (UniProt P14780). The assay is described as follows: NVS_ENZ_hMMP9: NovaScreen (NVS) Enzymatic Assay for human Matrix Metalloproteinase-9 (MMP9) (AID 2283190).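 Further: cell-free recombinant MMP9 protease activity read by fluorescent substrate signal; active means inhibition seen as loss of fluorescence signal versus DMSO.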 The method in brief:
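Extracted enzyme, fluorescent substrate, 1 h post-dose read. Single conc 25 uM in duplicate, then concentration series for actives. Activity = signal loss relative to DMSO negative control.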

Assay [6] concerns the target human Phosphodiesterase 4A1 (PDE4A1), PDE4A (gene 5141) (UniProt P27815). The assay is described as follows: NVS_ENZ_hPDE4A1: NovaScreen (NVS) Enzymatic Assay for human Phosphodiesterase 4A1 (PDE4A1) (AID 2283191). In outline: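 Cell-free recombinant human PDE4A1 with fluorescent substrate; product separated by electrophoretic mobility shift, 1 h. Screened at 25 uM, then up to 50 uM in concentration-response; loss of signal fitted against DMSO.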

Assay [7] deals with cAMP-dependent protein kinase catalytic subunit alpha (Homo sapiens) (UniProt P17612). The assay is described as follows: NVS_ENZ_hPKA: NovaScreen (NVS) Enzymatic Assay for human Protein Kinase A (PKA) (AID 2283192). The method in brief: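 Recombinant human PKA with specific fluorescent substrate, product separated by electrophoretic mobility shift, read 1 h after dosing. Primary screen at 25 uM in duplicate; actives then run in concentration-response up to 50 uM, activity relative to DMSO.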

Assay [8] addresses human Phosphodiesterase 5 (PDE5), PDE5A (gene 8654) (UniProt O76074). The assay is described as follows: NVS_ENZ_hPDE5: NovaScreen (NVS) Enzymatic Assay for human Phosphodiesterase 5 (PDE5) (AID 2283194). In outline: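 Recombinant human PDE5 with specific substrate, read 1 h after dosing by fluorescence with electrophoretic mobility-shift separation of substrate and product. Initial single-concentration duplicate screen at 25 uM, actives followed in concentration series; loss of activity versus DMSO.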

Assay [9] concerns the target human Phosphodiesterase 10 (PDE10), PDE10A (gene 10846) (UniProt Q9Y233). The experiment in a line: NVS_ENZ_hPDE10: NovaScreen (NVS) Enzymatic Assay for human Phosphodiesterase 10 (PDE10) (AID 2283195). The method in brief:
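Fluorescence/mobility-shift readout of PDE10A enzyme activity, taken 1 h post-dosing. Primary screen in duplicate at 25 uM; actives (e.g. ≥30% inhibition) retested as singleton concentration-response, top concentration 50 uM.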

Assay [10] concerns the target human Phosphoinositide 3-kinase alpha (PI3Ka), PIK3CA (gene 5290) (UniProt P42336). The experiment in a line: NVS_ENZ_hPI3Ka: NovaScreen (NVS) Enzymatic Assay for human Phosphoinositide 3-kinase alpha (PI3Ka) (AID 2283196). The method in brief:
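Fluorescence/mobility-shift readout of substrate conversion by recombinant enzyme, 1 h post-dosing. Primary screen in duplicate at 25 uM; actives (e.g. ≥30% inhibition) retested in singleton concentration-response, top concentration 50 uM.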

In assay [11] the target is Tyrosine-protein phosphatase non-receptor type 11 (Homo sapiens) (UniProt Q06124). The experiment in a line: NVS_ENZ_hPTPN11: NovaScreen (NVS) Enzymatic Assay for human Protein Tyrosine Phosphatase Non-receptor Type 11 (PTPN11) (AID 2283202). The method in brief: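 Recombinant human PTPN11 activity on a fluorescent substrate, with substrate/product separated by electrophoretic mobility shift; read 0.5 h after dosing, loss of signal vs DMSO. Duplicate 25 uM screen, then concentration-response up to 50 uM.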

Assay [12] addresses human LYN Proto-Oncogene, Src family Tyrosine Kinase (LynA), LYN (gene 4067) (UniProt P07948). The assay is described as follows: NVS_ENZ_hLynA: NovaScreen (NVS) Enzymatic Assay for human LYN Proto-Oncogene, Src family Tyrosine Kinase (LynA) (AID 2283173). In outline:
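Recombinant kinase with fluorescent substrate; product separated from substrate by electrophoretic mobility shift and read 1 h after dosing. Duplicate screen at 25 uM, then concentration-response up to 50 uM; activity scored as signal loss against DMSO.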

The target in assay [13] is Mitogen-activated protein kinase 3 (Homo sapiens) (UniProt P27361). The assay is described as follows: NVS_ENZ_hMAPK3: NovaScreen (NVS) Enzymatic Assay for human Mitogen-Activated Protein Kinase 3 (MAPK 3) (AID 2283177). The method in brief:
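Cell-free enzymatic assay with recombinant protein and specific substrate; fluorescence and electrophoretic mobility shift read-out 1 h after dosing. Primary screen duplicate at 25 uM; actives then run in concentration-response up to 50 uM, loss of signal versus DMSO.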

In assay [14] the target is human Mitogen- and Stress-activated Protein Kinase-1 (Msk1), RPS6KA5 (gene 9252) (UniProt O75582). The assay is described as follows: NVS_ENZ_hMsk1: NovaScreen (NVS) Enzymatic Assay for human Mitogen- and Stress-activated Protein Kinase-1 (Msk1) (AID 2283187). The method in brief:
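Recombinant kinase with fluorescent substrate; product separated by electrophoretic mobility shift, read 1 h after dosing. Screened in duplicate at 25 uM; hits (e.g. ≥30% inhibition) tested in concentration–response up to 50 uM. DMSO baseline.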

The target in assay [15] is Serine/threonine-protein phosphatase PP1-alpha catalytic subunit (Homo sapiens) (UniProt P62136). The experiment in a line: NVS_ENZ_hPPP1CA: NovaScreen (NVS) Enzymatic Assay for human Protein Phosphatase 1 Aatalytic subunit Alpha (PPP1CA) (AID 2283200). The method in brief:
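Recombinant enzyme activity read by fluorescence with electrophoretic mobility shift separating substrate from product, 1.33 h after dosing; loss of signal vs DMSO baseline. Primary screen in duplicate at 25 uM; actives retested in concentration-response up to 50 uM.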

The target in assay [16] is human Protein Tyrosine Phosphatase Non-receptor Type 1 (PTPN1), PTPN1 (gene 5770) (UniProt P18031). The experiment in a line: NVS_ENZ_hPTPN1: NovaScreen (NVS) Enzymatic Assay for human Protein Tyrosine Phosphatase Non-receptor Type 1 (PTPN1) (AID 2283201). In outline:
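Cell-free fluorogenic-substrate activity assay on recombinant enzyme, read 1.33 h after dosing by fluorescence and electrophoretic mobility shift; loss of signal vs DMSO baseline. Primary screen in duplicate at 25 uM, hits then run in concentration-response up to 50 uM.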

Assay [17] concerns the target human Insulin Receptor (InsR), INSR (gene 3643) (UniProt P06213). The assay is described as follows: NVS_ENZ_hInsR: NovaScreen (NVS) Enzymatic Assay for human Insulin Receptor (InsR) (AID 2283168). In outline:
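Fluorescent substrate phosphorylation by recombinant kinase, product resolved by electrophoretic mobility shift, read 1 h after dosing. Screened in duplicate at 25 uM; hits (e.g., 30% inhibition) run in concentration-response to 50 uM; DMSO as baseline.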

Assay [18] has as its target human Matrix Metalloproteinase-7 (MMP7), MMP7 (gene 4316) (UniProt P09237). The experiment in a line: NVS_ENZ_hMMP7: NovaScreen (NVS) Enzymatic Assay for human Matrix Metalloproteinase-7 (MMP7) (AID 2283183). The method in brief: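 Cell-free fluorescence enzymatic assay read 1 h after compound addition, activity loss analyzed against DMSO. Primary duplicate testing at 25 uM; compounds meeting threshold rerun in singleton concentration-response up to 50 uM.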

Assay [19] deals with human Matrix Metalloproteinase-3 (MMP3), MMP3 (gene 4314) (UniProt P08254). The experiment in a line: NVS_ENZ_hMMP3: NovaScreen (NVS) Enzymatic Assay for human Matrix Metalloproteinase-3 (MMP3) (AID 2283185). The method in brief: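 Cell-free recombinant human MMP3 activity, fluorescence intensity read 1 h after dosing. Primary screen duplicate at 25 uM, actives retested in concentration series; loss of signal vs DMSO baseline.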

Assay [20] concerns the target human Protein Phosphatase, Mg2+/Mn2+ Dependent 1A (PPM1A), PPM1A (gene 5494) (UniProt P35813). The assay is described as follows: NVS_ENZ_hPPM1A: NovaScreen (NVS) Enzymatic Assay for human Protein Phosphatase, Mg2+/Mn2+ Dependent 1A (PPM1A) (AID 2283198). The method in brief:
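Cell-free recombinant PPM1A phosphatase assay with fluorescent substrate, read 1 h after dosing by electrophoretic mobility shift. Chemicals screened in duplicate at 25 uM, then in concentration-response up to 50 uM; loss of activity versus DMSO.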

Results filed as inconclusive are left out. The source made the active and inactive calls. How the source made its calls: active means hit-call score of the fitted dose curve at least 0.9, where 1 is the maximum; inconclusive means response in the unintended direction; inactive means score below 0.9.

human Phosphodiesterase 4A1 (PDE4A1), PDE4A (gene 5141), sequence (P27815 whole entry, looked up): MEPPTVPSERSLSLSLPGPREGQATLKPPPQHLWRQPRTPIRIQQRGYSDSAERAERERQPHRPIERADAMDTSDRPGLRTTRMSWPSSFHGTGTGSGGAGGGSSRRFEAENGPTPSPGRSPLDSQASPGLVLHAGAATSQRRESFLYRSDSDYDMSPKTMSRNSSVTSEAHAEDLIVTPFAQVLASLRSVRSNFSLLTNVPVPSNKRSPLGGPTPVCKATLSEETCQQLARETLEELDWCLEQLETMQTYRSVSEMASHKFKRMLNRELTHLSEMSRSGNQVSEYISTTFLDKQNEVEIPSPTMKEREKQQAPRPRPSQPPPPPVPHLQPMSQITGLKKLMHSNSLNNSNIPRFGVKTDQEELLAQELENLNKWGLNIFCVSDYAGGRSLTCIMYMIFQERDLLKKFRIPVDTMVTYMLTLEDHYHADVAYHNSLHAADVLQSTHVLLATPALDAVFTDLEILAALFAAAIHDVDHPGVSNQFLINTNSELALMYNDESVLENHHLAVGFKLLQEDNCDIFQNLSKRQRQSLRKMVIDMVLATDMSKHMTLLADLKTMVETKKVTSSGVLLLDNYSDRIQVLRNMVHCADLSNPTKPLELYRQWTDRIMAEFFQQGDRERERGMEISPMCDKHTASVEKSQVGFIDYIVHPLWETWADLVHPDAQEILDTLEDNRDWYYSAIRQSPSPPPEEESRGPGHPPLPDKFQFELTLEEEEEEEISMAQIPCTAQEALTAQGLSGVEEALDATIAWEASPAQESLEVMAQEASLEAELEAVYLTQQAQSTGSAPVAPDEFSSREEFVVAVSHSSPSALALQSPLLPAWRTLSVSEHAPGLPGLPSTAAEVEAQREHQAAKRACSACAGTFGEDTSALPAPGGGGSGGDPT
human Matrix Metalloproteinase-2 (MMP2), MMP2 (gene 4313), sequence (P08253 whole entry, looked up): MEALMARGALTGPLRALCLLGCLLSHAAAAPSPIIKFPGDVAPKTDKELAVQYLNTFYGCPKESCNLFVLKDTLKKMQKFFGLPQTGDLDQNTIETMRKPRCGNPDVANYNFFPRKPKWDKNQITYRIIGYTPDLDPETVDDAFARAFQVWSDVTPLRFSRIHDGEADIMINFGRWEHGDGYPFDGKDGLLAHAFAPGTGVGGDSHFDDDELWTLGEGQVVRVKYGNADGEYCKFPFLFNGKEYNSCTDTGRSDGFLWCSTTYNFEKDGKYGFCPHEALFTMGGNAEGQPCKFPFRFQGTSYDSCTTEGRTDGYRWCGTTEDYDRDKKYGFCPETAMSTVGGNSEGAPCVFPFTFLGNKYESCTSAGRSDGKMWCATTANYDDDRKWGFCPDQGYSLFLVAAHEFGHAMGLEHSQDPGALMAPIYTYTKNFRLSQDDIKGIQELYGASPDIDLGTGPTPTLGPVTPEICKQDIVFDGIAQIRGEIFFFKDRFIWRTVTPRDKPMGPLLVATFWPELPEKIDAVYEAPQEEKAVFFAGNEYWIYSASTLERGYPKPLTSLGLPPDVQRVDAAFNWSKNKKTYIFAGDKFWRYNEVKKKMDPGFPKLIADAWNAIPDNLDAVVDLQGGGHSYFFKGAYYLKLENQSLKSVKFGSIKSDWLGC
human Phosphoinositide 3-kinase alpha (PI3Ka), PIK3CA (gene 5290), sequence (P42336 whole entry, looked up): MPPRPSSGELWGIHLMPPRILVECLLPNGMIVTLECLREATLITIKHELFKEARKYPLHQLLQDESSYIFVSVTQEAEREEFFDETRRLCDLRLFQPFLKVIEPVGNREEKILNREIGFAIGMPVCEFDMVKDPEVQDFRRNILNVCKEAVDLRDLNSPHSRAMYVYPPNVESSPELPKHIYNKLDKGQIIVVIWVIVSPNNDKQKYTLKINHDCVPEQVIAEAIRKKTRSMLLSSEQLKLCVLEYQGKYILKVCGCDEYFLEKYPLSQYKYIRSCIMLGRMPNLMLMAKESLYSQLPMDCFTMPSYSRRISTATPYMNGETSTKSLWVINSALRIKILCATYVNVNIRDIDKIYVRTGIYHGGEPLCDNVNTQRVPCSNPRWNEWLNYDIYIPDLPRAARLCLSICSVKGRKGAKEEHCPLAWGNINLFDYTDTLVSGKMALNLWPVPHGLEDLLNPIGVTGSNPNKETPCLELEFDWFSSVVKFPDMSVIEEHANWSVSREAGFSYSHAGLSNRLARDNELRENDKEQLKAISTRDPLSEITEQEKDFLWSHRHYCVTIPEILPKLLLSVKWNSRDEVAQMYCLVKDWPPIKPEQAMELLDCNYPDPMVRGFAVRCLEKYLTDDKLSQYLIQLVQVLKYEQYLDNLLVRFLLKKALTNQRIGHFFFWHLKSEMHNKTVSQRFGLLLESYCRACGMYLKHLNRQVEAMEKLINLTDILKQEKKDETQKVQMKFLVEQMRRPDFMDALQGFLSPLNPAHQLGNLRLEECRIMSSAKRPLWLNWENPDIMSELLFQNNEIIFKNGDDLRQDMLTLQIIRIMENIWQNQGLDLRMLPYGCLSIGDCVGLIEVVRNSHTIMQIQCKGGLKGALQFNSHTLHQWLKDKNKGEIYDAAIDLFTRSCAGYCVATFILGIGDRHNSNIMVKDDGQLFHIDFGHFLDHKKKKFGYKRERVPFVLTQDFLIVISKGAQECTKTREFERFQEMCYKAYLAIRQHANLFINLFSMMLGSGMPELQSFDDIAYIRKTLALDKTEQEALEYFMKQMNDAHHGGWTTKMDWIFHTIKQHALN
human Matrix Metalloproteinase-9 (MMP9), MMP9 (gene 4318), sequence (P14780 whole entry, looked up): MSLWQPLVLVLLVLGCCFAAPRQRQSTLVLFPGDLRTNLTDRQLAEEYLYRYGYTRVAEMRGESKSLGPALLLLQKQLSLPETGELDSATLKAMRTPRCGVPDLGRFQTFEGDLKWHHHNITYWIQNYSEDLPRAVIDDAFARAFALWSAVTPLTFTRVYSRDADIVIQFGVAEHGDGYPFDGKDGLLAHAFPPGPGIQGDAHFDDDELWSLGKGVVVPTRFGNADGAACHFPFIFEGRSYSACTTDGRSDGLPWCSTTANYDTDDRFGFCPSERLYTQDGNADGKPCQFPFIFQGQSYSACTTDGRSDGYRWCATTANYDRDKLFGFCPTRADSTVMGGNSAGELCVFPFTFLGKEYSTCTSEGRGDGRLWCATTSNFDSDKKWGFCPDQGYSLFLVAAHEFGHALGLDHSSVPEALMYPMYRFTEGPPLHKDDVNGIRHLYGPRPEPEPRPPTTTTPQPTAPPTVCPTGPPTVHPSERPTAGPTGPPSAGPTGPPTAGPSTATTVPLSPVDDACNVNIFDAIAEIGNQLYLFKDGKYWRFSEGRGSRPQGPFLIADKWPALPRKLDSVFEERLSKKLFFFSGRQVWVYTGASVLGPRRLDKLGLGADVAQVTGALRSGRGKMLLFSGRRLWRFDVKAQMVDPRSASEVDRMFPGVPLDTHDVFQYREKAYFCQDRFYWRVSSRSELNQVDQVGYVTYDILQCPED
human LYN Proto-Oncogene, Src family Tyrosine Kinase (LynA), LYN (gene 4067), sequence (P07948 whole entry, looked up): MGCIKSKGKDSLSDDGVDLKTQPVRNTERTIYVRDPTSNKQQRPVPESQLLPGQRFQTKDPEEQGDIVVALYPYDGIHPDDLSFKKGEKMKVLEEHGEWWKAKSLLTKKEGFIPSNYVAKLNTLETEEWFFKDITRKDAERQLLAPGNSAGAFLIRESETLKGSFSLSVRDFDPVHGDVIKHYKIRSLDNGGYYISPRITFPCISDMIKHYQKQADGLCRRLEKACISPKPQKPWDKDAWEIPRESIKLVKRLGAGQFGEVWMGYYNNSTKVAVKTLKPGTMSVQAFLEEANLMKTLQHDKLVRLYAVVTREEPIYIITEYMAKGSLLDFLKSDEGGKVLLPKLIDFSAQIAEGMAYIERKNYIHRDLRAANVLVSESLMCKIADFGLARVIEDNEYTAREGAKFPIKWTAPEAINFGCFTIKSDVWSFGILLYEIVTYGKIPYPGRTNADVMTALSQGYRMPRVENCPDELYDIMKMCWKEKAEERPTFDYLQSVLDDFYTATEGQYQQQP
human MAP Kinase-Activated Protein Kinase 2 (MAPKAPK2), MAPKAPK2 (gene 9261), sequence (P49137 whole entry, looked up): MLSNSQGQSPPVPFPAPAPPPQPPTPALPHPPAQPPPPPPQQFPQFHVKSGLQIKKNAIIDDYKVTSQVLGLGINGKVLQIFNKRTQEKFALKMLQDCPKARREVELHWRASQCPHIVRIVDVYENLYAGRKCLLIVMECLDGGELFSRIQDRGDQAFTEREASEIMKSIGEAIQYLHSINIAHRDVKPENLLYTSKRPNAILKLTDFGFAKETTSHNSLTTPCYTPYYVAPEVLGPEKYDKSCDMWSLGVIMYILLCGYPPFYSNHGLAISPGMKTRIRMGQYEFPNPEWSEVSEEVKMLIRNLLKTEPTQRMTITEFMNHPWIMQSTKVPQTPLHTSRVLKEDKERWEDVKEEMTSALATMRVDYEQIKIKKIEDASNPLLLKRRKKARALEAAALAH
Serine/threonine-protein phosphatase PP1-alpha catalytic subunit (Homo sapiens), sequence (P62136 whole entry, looked up): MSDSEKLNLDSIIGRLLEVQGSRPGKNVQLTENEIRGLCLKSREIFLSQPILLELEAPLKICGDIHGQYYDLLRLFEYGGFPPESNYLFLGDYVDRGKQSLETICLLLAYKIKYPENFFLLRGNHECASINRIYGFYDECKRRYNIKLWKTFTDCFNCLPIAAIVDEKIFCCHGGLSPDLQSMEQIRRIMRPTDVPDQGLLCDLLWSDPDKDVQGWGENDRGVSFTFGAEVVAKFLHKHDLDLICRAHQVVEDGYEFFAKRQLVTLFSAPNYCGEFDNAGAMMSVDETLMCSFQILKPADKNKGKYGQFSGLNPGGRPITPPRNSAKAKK
human Matrix Metalloproteinase-7 (MMP7), MMP7 (gene 4316), sequence (P09237 whole entry, looked up): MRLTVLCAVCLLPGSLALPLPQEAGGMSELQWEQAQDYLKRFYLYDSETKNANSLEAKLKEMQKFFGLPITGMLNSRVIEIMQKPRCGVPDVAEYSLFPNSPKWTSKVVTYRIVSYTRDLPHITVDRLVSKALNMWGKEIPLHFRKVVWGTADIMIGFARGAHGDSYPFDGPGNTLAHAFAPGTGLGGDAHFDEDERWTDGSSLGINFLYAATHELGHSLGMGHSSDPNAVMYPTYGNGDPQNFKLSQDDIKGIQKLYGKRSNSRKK

A word on the AC50: it is the concentration giving half of the maximal activity seen. As to `O=C(O)c1cc(N=Nc2ccc(S(=O)(=O)Nc3ccccn3)cc2)ccc1O`, the call in assay [1], in [2], in [3], in assay [4], in [6] and in [7] was inactive. The outcome in assay [8], in [10] and in assay [11] was inactive. Besides, the figures for the AC50 in assay [5] and in assay [9] were 7.16 µM (active) and 5.28 µM (active), respectively.

As to `Cc1ccc(N)cc1O`, the outcome in assay [2], in assay [12], in [14], in [6], in assay [7] and in assay [8] was inactive. The compound was classed as inactive in assay [10], in assay [15] and in assay [16]. Besides, in assay [13], the concentration at half-maximal activity (AC50) was 20.1 µM (active).

With `COCCOCCOCCOC`, the compound was classed as inactive in assay [17], in assay [5] and in assay [15].

As for `Nc1nc2ncc(CNc3ccc(C(=O)N[C@@H](CCC(=O)O)C(=O)O)cc3)nc2c(=O)[nH]1`, the AC50 in assay [3] was 37.4 µM (active); in assay [15], 8.97 µM (active); in assay [11], 30.2 µM (active). Moreover, the outcome in [8] and in assay [9] was inactive.

For `Nc1ccc(Nc2ccccc2)cc1`, the result in assay [3] was inactive.

Consider `CC(C)CCCCCCCOC(=O)CCCCC(=O)OCCCCCCCC(C)C`, for which the outcome in [12] was inactive.

In the case of `CC[C@H]1OC(=O)[C@H](C)[C@@H](O[C@H]2C[C@@](C)(OC)[C@@H](O)[C@H](C)O2)[C@H](C)[C@@H](O[C@@H]2O[C@H](C)C[C@H](N(C)C)[C@H]2O)[C@](C)(O)C[C@@H](C)C(=O)[C@H](C)[C@@H](O)[C@]1(C)O`, the result in [17] was inactive.

`CC(C)c1cccc(C(C)C)c1N1C(=O)c2ccc(O)cc2C1=O`: the outcome in assay [12], in assay [13], in [18], in [4], in assay [14] and in assay [16] was inactive. The concentration at half-maximal activity (AC50) in [10] is 0.533 µM (active).

On to `C=CC(=C)CCC=C(C)C`, for which the AC50 in [18] is 6.56 µM (active).

As for `O=C(OC[C@H]1O[C@@H](OC(=O)c2cc(O)c(O)c(OC(=O)c3cc(O)c(O)c(O)c3)c2)[C@H](OC(=O)c2cc(O)c(O)c(OC(=O)c3cc(O)c(O)c(O)c3)c2)[C@@H](OC(=O)c2cc(O)c(O)c(OC(=O)c3cc(O)c(O)c(O)c3)c2)[C@@H]1OC(=O)c1cc(O)c(O)c(OC(=O)c2cc(O)c(O)c(O)c2)c1)c1cc(O)c(O)c(OC(=O)c2cc(O)c(O)c(O)c2)c1`, the AC50 in [19] is 0.437 µM (active).

On to `C=CCCCCCCCCC(=O)O`, for which the compound was classed as inactive in assay [4], in assay [6] and in [8].

On to `O=C(O)CCN(C1(C(=O)NO)CCCC1)S(=O)(=O)c1ccc(Oc2ccc(F)cc2)cc1`, for which the AC50 in assay [4] is 0.0139 µM (active); in [19], 8.47 µM (active); in assay [5], 0.00365 µM (active). In [20], the compound was called inactive.

For the compound `CC/C(=C\C(=N/O)C(N)=O)C(C)[N+](=O)[O-]` (stereo not given), the AC50 in assay [8] is 40.1 µM (active).

As for `CCN(C(=O)c1cc(C)cc(OC[C@H](C)Nc2ccncc2)c1)C(C)C`, the compound was called inactive in assay [20].

The values are drawn from PubChem BioAssay (EPA / NIEHS).
